Experimental findings from PubChem BioAssay AID602440 (Sanford-Burnham Center for Chemical Genomics, 2012) are described below.

About 2,300 (0.64%) of roughly 360,000 compounds were called active. The list comes from a sample in which actives are over-represented; it also holds similar structures and randomly drawn compounds. A number with no mark means an inactive call. Cut-off read from the data, not from the text of the source: active = inhibition mostly above about 40% (no sharp cut-off); inactive = mostly below about 27%.

The target in the test is Sentrin-specific protease 8 (Homo sapiens) (UniProt Q96LD8). The experiment in a line: human SENP8 protease inhibitors, primary screen, biochemical, fluorescence, Nedd8 protein substrate, uHTS (AID 602440). Conditions: recombinant SENP8, Nedd8 substrate fluorescence; at 20 µM; hits give high values.
Sequence of Sentrin-specific protease 8 (Homo sapiens) (Q96LD8 whole entry, looked up): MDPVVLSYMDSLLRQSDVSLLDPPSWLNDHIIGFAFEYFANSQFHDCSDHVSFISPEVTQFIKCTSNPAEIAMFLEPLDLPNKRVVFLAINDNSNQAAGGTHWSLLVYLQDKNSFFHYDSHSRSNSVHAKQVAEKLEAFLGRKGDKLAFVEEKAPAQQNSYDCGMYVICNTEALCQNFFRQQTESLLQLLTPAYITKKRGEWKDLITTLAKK
A word on the inhibition: it is the change of the read-out against control, counted positive when it falls. With `CCOC(=O)c1c(CC(C)C)csc1/N=C/C1=C(O)CCCC1=O`, the inhibition is -55.6%.
The same measure for `CCOC(=O)N1CCN(c2c(NCCCN3CCCC(C)C3)c(=O)c2=O)CC1` (configuration not stated): 21.3%; for `COc1ccccc1C(CNC(=O)c1cccc(NS(=O)(=O)c2ccc(Br)cc2)c1)N(C)C` (configuration not stated): 0.9%.
The value for `Cc1ccc(C(=O)N2CC(=O)Nc3ccc(F)cc3C2c2ccc(F)cc2)cc1` (configuration not stated) was 4.1%; that for `CC(C)Cc1nnc(NC(=O)CCc2ccccc2)s1` was 2.2%.
The value for `C/C(N)=C(/C#N)C(=O)COC(=O)c1cc(-c2cccc(Br)c2)nc2ccccc12` was -25.4%; that for `O=C(N=C1SC2CS(=O)(=O)CC2N1Cc1ccccc1)c1ccccc1` (configuration not stated) was 13.8%; that for `Cc1ccc(NC(=S)N(CCN(C)C)Cc2cccs2)cc1C` was 19.3%.
Consider `CCN(CC)C(=O)CC1(c2ccccc2OC)CCOC(C(C)C)C1` (configuration not stated), for which the inhibition was 4%.
As to `COc1ccc(S(=O)(=O)n2cnc3ccccc32)c(C)c1`, the inhibition is 12.5%.
The same measure for `O=C1CCCC(O)=C1N=Nc1ccc2ncsc2c1`: 7.1%; for `CC/C(=N/Nc1ccccc1)c1cnnc(SC)n1`: 61.2% (active).
The value for `Cc1ccc(C(=O)c2ccc(N3CCN(C)CC3)c([N+](=O)[O-])c2)cc1` was 47.4% (active); that for `COc1ccc(NS(=O)(=O)c2cc(NC(=O)CC(=O)c3ccc([N+](=O)[O-])cc3)ccc2C)cc1` was 6.3%.
The value for `COc1cc(NC(=O)COC(=O)c2ccc([N+](=O)[O-])s2)cc(OC)c1OC` was 26.8%; that for `CCCCOc1ccc(C(=O)NCC(=O)OCC(=O)N2CCN(S(=O)(=O)c3ccc(C)cc3C)CC2)cc1` was 7.7%.
With `COC(=O)c1ccc2c(=O)n(CCN3CCOCC3)c(SCC(=O)Nc3cccc(OC)c3)nc2c1`, the inhibition is 14.9%.
As to `O=C(Nc1ccc(C(=O)O)c(O)c1)c1ccccc1`, the inhibition was 43.3% (active).
The same measure for `Cc1ccc(S(=O)(=O)NC(C)C(=O)Nc2ccccc2C(=O)N2CCCC2)cc1` (configuration not stated): 20.9%; for `CCCc1cc(=O)[nH]c(SCC(=O)c2c(N)n(CC(C)C)c(=O)n(C)c2=O)n1`: 2.3%.
As to `CN(C)c1ccc(S(=O)(=O)NCC(=O)NCC2CCCCC2)cc1[N+](=O)[O-]`, the inhibition was 11.6%.
The same measure for `Nn1cnnc1N/N=C/c1cc([N+](=O)[O-])c(Cl)cc1Cl`: 51.7% (active).
As for `COc1cc(OC)cc(C(=O)NCC(=O)OCc2csc(-c3ccccc3)n2)c1`, the inhibition is 15.3%.
The same measure for `O=C(c1c(F)cccc1Cl)N1CCN(S(=O)(=O)c2ccc3c(c2)OCCCO3)CC1`: 5.8%; for `Cc1c(C(=O)N(Cc2ccccc2)Cc2cccnc2)cnn1-c1ccc(F)cc1`: 7.4%.
For `CCOc1c(Br)cc(/C=C2\C(=O)N(CCC#N)N=C2C)cc1OC`, the inhibition was 50.8% (active).
The same measure for `COc1ccc(C(=O)N(CCN2CCOCC2)CC(=O)NC2CCCC2)cc1OC`: -1.7%; for `O=C(NCc1ccccc1Cl)NC(=O)c1csc([N+](=O)[O-])c1`: 6.1%; for `C[C@@H](O)c1nc2ccccc2n1N`: 19%.
The value for `Cn1c(=O)[nH]c(=O)c2c1nc(CN(Cc1ccccc1)Cc1ccccc1)n2CCN1CCOCC1` was 17.1%.
The value for `CN(CCc1ccccn1)C(=O)CCC1CCCN(Cc2ccccc2OC(F)F)C1` (configuration not stated) was 29.2%; that for `O=C(c1cccnc1)N(c1cc2sc(=O)oc2c2ccccc12)S(=O)(=O)c1ccccc1` was 7.7%.
In the case of `CC(C)[C@H](NC(=O)N1c2ccccc2NC(=O)[C@@H]1C(C)C)C(=O)N[C@H](C(=O)O)c1ccccc1`, the inhibition is 37%.
Turning to `COc1ccc2c(c1)c(=Cc1ccc(N(C)C)cc1)c1cc(-c3ccccc3)[n+](C)n12`, the inhibition was -127%.
The value for `Cc1ccc(CN2CCCOCCS2(=O)=O)cc1` was 13.5%; that for `COc1ccc(NC(=O)CN(C)C(=O)c2ccc(NC3CC3)c([N+](=O)[O-])c2)cc1` was 33.7%.
With `CCCCNC(=O)C[C@@H]1C[C@@]2(C(=O)OC)CC(C)(C)CC=C2N(Cc2ccco2)C1=O`, the inhibition was 6%.
The same measure for `Cc1cccc(S(=O)(=O)N(C)C[C@H]2OCc3cnnn3CCCC(=O)N([C@@H](C)CO)C[C@H]2C)c1`: 14.1%; for `Nc1ncnc2c1ncn2[C@@H]1O[C@H](C(=O)N2CCCN(Cc3ccccc3F)CC2)[C@@H](O)[C@H]1O`: 18.2%; for `CC1(C)C2CCC1(C)C(OC(=O)c1ccc(O)cc1)C2` (configuration not stated): 40.5% (active).
The same measure for `O=C(C[C@H]1C(=O)N(c2ccc(F)c(F)c2)C[C@@H]1Cc1ccccc1)Nc1ccccc1`: 1.6%; for `C/C(=N\NC(=O)CCn1nc(C)cc1C)C(C)(C)C`: 13.5%.
The value for `O=C(c1cccc(F)c1)N1CCC(O)(c2cccnc2)CC1` was 18.5%; that for `CC(C)CC[n+]1ccn(C2=C([O-])c3ccccc3C(=O)/C2=N\S(=O)(=O)c2ccccc2)c1` was 54% (active); that for `COc1ccc(/C=C2/C(=O)OCc3cc(OC)c(OC)cc32)c(OC)c1` was 20.7%.
As to `C/C(=N/NC(=O)c1ccc(Br)o1)c1ccc(C)o1`, the inhibition is -3.6%.
The same measure for `Cc1cccc(OCC(=O)NC(=S)Nc2ccccc2N2CCOCC2)c1`: 43.3% (active); for `COc1ccc([C@H]2N[C@]3(CCCN(Cc4ccco4)C3=O)[C@H]3C(=O)N(C)C(=O)[C@@H]23)cc1`: -14%; for `CN(C(=O)COC(=O)CNC(=O)C12CC3CC(CC(C3)C1)C2)c1ccccc1`: 2%.
The value for `C[C@H](NC(=O)CC[C@H]1O[C@@H](n2ccc(=O)[nH]c2=O)[C@H](O)[C@@H]1O)c1cccc2ccccc12` was 20.1%; that for `Cc1cc(C)cc(N(CC(=O)NC2CCCC2)C(=O)CCC(=O)Nc2nccs2)c1` was 10.9%; that for `C=C(C)Cn1c(C)cc(C)c(S(=O)(=O)c2ccccc2C)c1=O` was 20.8%.
The value for `Cc1[nH][nH]c(=O)c1C(c1ccc(-c2ccc(Cl)cc2)o1)c1c(C)[nH][nH]c1=O` was 63.5% (active); that for `Cc1ccccc1N1CCN(S(=O)(=O)c2ccc3ccccc3c2)CC1` was 12.3%; that for `O=C(OCC(=O)c1cccs1)c1ccc([N+](=O)[O-])o1` was 29.2%.
Regarding `O=C(NC1=CC(=O)c2ccccc2C1=O)c1ccccc1`, the inhibition is 44.7% (active).
The same measure for `O=C(NC1CCN(S(=O)(=O)c2ccc(F)cc2)CC1)c1ccccc1`: 15.3%; for `CC(C(=O)Nc1ccccc1-c1ccccc1)N1CCOCC1` (configuration not stated): 3.7%.
The value for `NC(=O)C1CC(=O)N(c2ccc(OCC(=O)NCc3ccccc3)cc2)C1` (configuration not stated) was 5.3%; that for `COc1ccccc1C(=O)NC(=S)Nc1ccc(N2CCOCC2)cc1` was 14.8%; that for `CC(C)c1nc2oc3c(N4CCN(C)CC4)ncnc3c2c2c1CCC2` was -130%.
The value for `Cc1ccc(N=Nc2c(C)[nH]n(-c3ccccc3)c2=O)cc1` was 35.1% (active); that for `Cc1ccc(S(=O)(=O)N(CC(=O)NN=C2CCN(C)CC2)c2ccc(F)cc2)cc1` was 10.4%.
As to `Cc1c(CC(=O)N2CCN(C(=O)C3COc4ccccc4O3)CC2)c(=O)oc2c(O)c(O)ccc12` (configuration not stated), the inhibition was -291%.
The value for `CC1Cc2[nH][nH]c(=O)c2C(C2CC2)O1` (configuration not stated) was 19.9%.
The value for `COC(=O)c1nc2n(n1)C(c1ccc([N+](=O)[O-])cc1)C(C(=O)Nc1ccc(Cl)cc1)=C(C)N2` (configuration not stated) was 18.3%; that for `CCCC1CCC(=NNC(=S)NCCc2ccccc2)CC1` (configuration not stated) was 45.2% (active); that for `COc1cccc(N2C(=O)CC(N3CCc4ccccc4C3)C2=O)c1` (configuration not stated) was 11.5%.
The value for `COc1cccc(-c2nn(-c3ccccc3)cc2/C=C(\C#N)C(=O)NCCCn2ccnc2)c1` was -266%.
As for `CCCNC(=O)CCn1cc(-c2ccc(OC)cc2)nc1CCN`, the inhibition is -0.4%.
The value for `Cc1cc(O)c(NC(=O)c2ccc(C)c([N+](=O)[O-])c2)cc1C` was 3.9%; that for `Cc1ccc(S(=O)(=O)N2CCN(S(=O)(=O)N3CCOCC3)CC2)cc1` was 6.5%; that for `COc1ccc(S(=O)(=O)Nc2ccc3cn[nH]c3c2)cc1[N+](=O)[O-]` was 45.4% (active).
The value for `O=C(Nc1ccccc1C(F)(F)F)N1CCCC1c1cccnc1` (configuration not stated) was 6.2%; that for `CCCCN1CC(C)(C)[C@H](CC(=O)Nc2ccc(Br)cc2)C1=O` was 15.8%; that for `Cc1cc(F)ccc1NC(=S)NCCc1ccccc1` was 8%.
The same measure for `CCn1c(O)c(N=NC2=NC(=O)CS2)c2cc(C)ccc21`: 46.9% (active).
Take `O=C(CCC(=O)OCc1cccc(C(=O)Oc2ccccc2)c1)Nc1cccc2ccccc12`: the inhibition is -5.4%.
In the case of `Cc1cc(NC(=O)CN2C(=O)NC(CCc3ccccc3)C2=O)no1` (configuration not stated), the inhibition is 12.2%.
The value for `O=C(NCCCN1CCN(c2ccc(F)cc2)CC1)Nc1ccc([N+](=O)[O-])cc1` was 44.8% (active); that for `CCN(CC)C(=O)CSc1nc2ccccc2n1CC(=O)N1CCN(c2ccccc2OC)CC1` was 33.5%; that for `Nc1cccc(S(=O)(=O)Nc2ccc(SC(F)F)cc2)c1` was 5.2%.
The same measure for `Cc1[nH]n(-c2ccccc2)c(=O)c1CCOC(=O)c1ccc(C(F)(F)F)cc1`: 15.4%; for `COc1ccc(OC)c(NC(=O)c2ccc3c(c2)CCN3S(C)(=O)=O)c1`: 3%; for `CCC(=O)N1CCC(C(N)=O)(N2CCCCC2)CC1`: 23.1%.
The same measure for `O=c1[nH]n2c(=O)c3c([nH]c2c1N=Nc1ccccc1)CCC3`: 46.3% (active); for `CCN1C(=O)[C@@H]2[C@@H](c3ccc(-c4ccccc4)cc3)N3CCCC[C@@]3(C(=O)OC)[C@@H]2C1=O`: 3.1%.
As to `CCOc1ccc(NC(=O)c2cccc3c2C(=O)N(CC2CCCO2)C3)cc1` (configuration not stated), the inhibition is 5.6%.
The value for `Cc1ccc(NS(=O)(=O)c2ccc3c(c2)oc(=O)n3C)c(C)c1` was 12.2%; that for `O=C(O)CN1C(=O)CC(Cc2ccccc2)C1=O` (configuration not stated) was 3.4%; that for `Cc1ccc2c(c1)-c1c(ssc1=S)C(C)(C)N2C(=O)CN1C(=O)c2ccccc2C1=O` was 50% (active).
The same measure for `COC(=O)c1ccccc1NC(=O)c1cncc(Br)c1`: 3.1%.
